Calls of active or inactive are those of the source. No rule for the calls is given here.
test: Concentration response confirmation assay for small molecule inhibitors of Shiga toxin; conditions: cell-based concentration response; series mostly up to 76.6 µM

SMILES	outcome
COc1ccc(C(C)(C)C)cc1NC(=O)c1ccc2c(c1)SC1=NS(=O)(=O)CCN12	inactive
CN(C)S(=O)(=O)c1ccc(C(=O)Nc2ccc(CN3CCCC3)cc2)cc1	inactive
C=CCNC(=O)c1ccc(C)c(Br)c1	inactive
CC1CCC/C=C/C2CC(O)CC2C(O)/C=C/C(=O)O1 (stereo not drawn)	inactive
Cc1cccc(NC(=O)CCN2C(=O)c3ccccc3S2(=O)=O)c1C	inactive
CCn1c2ccccc2c2cc(NC(=O)c3cccc([N+](=O)[O-])c3)ccc21	inactive
O=C(CC(c1ccccc1)c1cc(Cl)ccc1O)N1CCCC1 (stereo not drawn)	inactive
CCN1C(=O)/C(=C/c2ccc(OC)c(OC)c2)N=C1SCC(=O)NCc1ccco1	inactive

From PubChem BioAssay AID493123 (National Center for Advancing Translational Sciences (NCATS), 2011)
